In PubChem BioAssay (NCATS):
Records with an inconclusive call do not appear. Values without a mark were called inactive. The source made the active and inactive calls. Calls follow the shape of the dose curve; as a rule, active = well fitted cell-killing curve with a large enough effect; inconclusive = small, poorly fitted or top-dose-only effect, or effect the other way; inactive = no such curve, though single readings can be large or run the other way.

Assay: Quantitative highthroughput screen to assess conditional lethalithy of SEM cells grown in Human Plasma-Like Medium with dialyzed fetal bovine serum (HPLM+ds) (AID 1963882); also: nearly all actives have a fitted effect of over 35% in size
Details: SEM B-ALL cells in HPLM+ds, CellTiter-Glo viability, 48 h; series mostly up to 45.8 µM; viability: at the top concentration
Description: Assay Provider: Jason Cantor Ph.D.
Department of Biochemistry
University of Wisconsin-Madison, Madison, WI, USA
Chemical screening studies have identified drug sensitivities across hundreds of cancer cell lines but most putative therapeutics fail to translate. Discovery and development of drug candidates in models that more accurately reflect nutrient levels in human blood is a major challenge. Here we performed high-throughput screens in conventional versus Human Plasma-Like Medium (HPLM) to identify compounds that were "missed" when screening using the artificial culture condition. Sets of conditional anticancer compounds spanned phases of clinical development and included non-oncology drugs were assessed. […] We also traced conditional phenotypes for several chemotherapeutics to availability of HPLM-specific metabolites and confirmed others for compounds whose reported targets are encoded by nonessential genes. Our findings establish generalizable strategies for exploiting conditional lethality in HPLM to reveal therapeutic candidates and mechanisms of action in cancer cells.
Described herein are the results of each viability screens against three cell lines: NOMO1 (an acute myeloid leukemia cell line); P12-Ichikawa (a T-cell acute lymphoblastic leukemia); and SEM (a B-cell ALL). Each assay was screened using 3 different cell culture media: homemade human plasma-Like medium with 10% dialyzed fetal bovine serum (HPLM+ds); RPMI1640 with 10% untreated FBS and 5mM glucose (RPMI+s); and RPMI1640 with 10% dialyzed fetal bovine serum and 5 mM glucose (RPMI+ds).
PROTOCOL TABLE (as described by Inglese J, Shamu CE and Guy RK. 2007)
SEQUENCE No. (e.g., 1, 2, 3, etc.); […] (e.g., Cells, Incubation, Reagent, etc.); VALUE and DESCRIPTION.
1; Cells; 5 uL; white, solid bottom 1536-well Greiner assay plate.
2; Compounds; 23 nL; Kalypsis pin tool (Wako USA) equipped with a 1536-well pin head to transfer to the assay plates.
3; Incubation; 48 hours; 37C incubation.
4; Reagent; 3 uL; CellTiter Glo (Promega).
5; Incubation; 5 min, room temperature
6; Detection; Luminescence, Viewlux PerkinElmer.
NOTES (numbers refer to Sequence numbers above)
1. Briefly, 5 ul of cell reagent was dispensed using a Multidrop Combi Dispenser. The NOMO1 and SEM cells were plated at 500 cells/well and the P12-Ichikawa line at 1000 cells/well.
2. After seeding the cells, 23 nL of MIPE 4.1 library compounds (in DMSO) were added to each plate using a Kalypsys 1536 Pintool dispenser. Bortezomib at final concentration of […] and DMSO were added to each plate as positive and negative controls respectively. For each screen, MIPE 4.1 compounds were added over an eleven-point concentration range […] in 3-fold dilutions.
3. Each plate was covered with a stainless steel gasketed lid to prevent evaporation and incubated for 48 hour at 37C, 95% relative humidity, and 5% CO2.
4-5. Three microliter CellTilter-GloTM luminescent substrate mix (Promega) reagent was added to the assay plate and incubated at room temperature for 5 min.
6. The luminescence signal was measured using a ViewLux (PerkinElmer) multiplate reader with a 2 second exposure time per plate. Data for each compound were normalized as percent viability such that measurements for DMSO and the empty well controls in each plate were defined as 100% and 0%, respectively.
Potency is read from the fitted curve at half-maximal effect.

Row | SMILES | viability [%] | Potency
1 | O=c1cc(-c2cccc3c2Sc2ccccc2S3)oc(N2CCOCC2)c1 | 87.3 | –
2 | CC(=O)O[C@]1(C(C)=O)CC[C@H]2[C@@H]3C=C(Cl)C4=CC(=O)[C@@H]5C[C@H]5[C@]4(C)[C@@H]3CC[C@@]21C | 101 | –
3 | CN(C)C(=O)[C@H](O)[C@H](Cc1ccccc1)NC(=O)c1cc2cc(Cl)ccc2[nH]1 | – | 2090 nM (active)
4 | CCn1cc(C(=O)O)c(=O)c2cc(F)c(N3CCNC(C)C3)c(F)c21 (stereo not given) | 99.2 | –
5 | O=C1CSC(=O)N1C(CCc1ccncc1)COc1ccc(-c2cccc([N+](=O)[O-])c2)cc1 (stereo not given) | 73.1 | –
6 | COc1cc(OC)c(C(=O)CCCN2CCCC2)c(OC)c1 | 99.5 | –
7 | C[C@@H]1C(=O)O[C@H]2CC34[C@H]5C[C@@H](C(C)(C)C)C36[C@H](OC(=O)[C@@H]6O)O[C@@]4(C(=O)O5)[C@]21O (stereo not given in full) | 91.9 | –
8 | c1ccc2c(-c3cnn4cc(-c5ccc(N6CCNCC6)cc5)cnc34)ccnc2c1 | – | 2640 nM (active)
9 | CC1CCN(c2cc(N3CCN(C)CC3)ccc2NC(=O)c2cc(C#N)c[nH]2)CC1 | 97.8 | –
10 | CN1CCc2c(c3ccccc3n2Cc2ccc(C(=O)NO)cc2)C1 | – | 11800 nM (active)
11 | NC(=O)C1CCCc2c1[nH]c1ccc(Cl)cc21 (stereo not given) | – | 2350 nM (active)
12 | CCc1c2c(nc3ccc(O)cc13)-c1cc3c(c(=O)n1C2)COC(=O)[C@]3(O)CC | – | 14.8 nM (active)
13 | Cc1ccc(NC(=O)c2cccc(N(C)C)c2)cc1NC(=O)c1ccc(O)cc1 | 101 | –
14 | O=C1NC(=O)C(c2cnc3ccccn23)=C1c1cn2c3c(cc(F)cc13)CN(C(=O)N1CCCCC1)CC2 | – | 20.9 nM (active)
15 | Cc1cccc(CN2CCN(C(c3ccccc3)c3ccc(Cl)cc3)CC2)c1 (stereo not given) | 91.4 | –
16 | OC(CN1CCN(c2cccc(Cl)c2)CC1)C(c1ccccc1)c1ccccc1 (stereo not given) | – | 833 nM (active)
17 | CN1CCC(COc2cnc(-c3cccc(Cn4nc(-c5cccc(C#N)c5)ccc4=O)c3)nc2)CC1 | 84.8 | –
18 | CC1=C(C(=O)O)N2C(=O)[C@@H](NC(=O)C(N)c3ccccc3)[C@H]2SC1 (stereo not given in full) | 109 | –
19 | C[C@@H]1CC(=O)NN=C1c1ccc(NN=C(C#N)C#N)cc1 | – | 18700 nM (active)
20 | Cc1c(C(=O)Nc2ccc(N3C[C@@H](C)O[C@@H](C)C3)nc2)cccc1-c1ccc(OC(F)(F)F)cc1 | – | 2960 nM (active)

Row | SMILES | viability [%] | Potency
21 | Cc1cnc(Nc2ccc(CN3CCOCC3)cc2)nc1Nc1cccc(S(=O)(=O)NC(C)(C)C)c1 | – | 743 nM (active)
22 | CC1(C)S[C@H]2[C@H](NC(=O)[C@@H](N)c3ccc(O)cc3)C(=O)N2[C@@H]1C(=O)O | – | 16600 nM (active)
23 | CCC[C@H](N[C@@H](C)C(=O)N1[C@@H]2CCCC[C@H]2C[C@H]1C(=O)O)C(=O)OCC | 106 | –
24 | O=C(CCCCCCC(=O)Nc1ccccc1)NO | – | 3720 nM (active)
25 | CC(=O)N[C@@H]1[C@H](O[C@@H]2c3ccc(c(Cl)c3)Oc3cc4cc(c3O[C@H]3O[C@H](CO)[C@@H](O)[C@H](O)[C@H]3NC(=O)CCCCCCCC(C)C)Oc3ccc(cc3Cl)C[C@H]3NC(=O)[C@H](N)c5ccc(O)c(c5)Oc5cc(O)cc(c5)[C@H](NC3=O)C(=O)N[C@H]4C(=O)N[C@H]3C(=O)N[C@@H]2C(=O)N[C@@H](C(=O)O)c2cc(O)cc(O[C@H]4O[C@H](CO)[C@@H](O)[C@H](O)[C@H]4O)c2-c2cc3ccc2O)O[C@H](CO)[C@@H](O)[C@@H]1O | 99.1 | –
26 | COc1ccc2c(c1)CC[C@@H](CN(C)CC(=O)O)[C@H]2c1ccccc1 | – | 2350 nM (active)
27 | CC(COc1ccccc1)N(CCCl)Cc1ccccc1 (stereo not given) | 72.4 | –
28 | COc1cc2nc(N3CCN(C(=O)c4ccco4)CC3)nc(N)c2cc1OC | – | 9350 nM (active)
29 | O=C(Nc1ccc(F)c(C(F)(F)F)c1)Nc1nnc(-c2ccncc2)s1 | 85.7 | –
30 | CCN(CC)CC#CCOC(=O)C(O)(c1ccccc1)C1CCCCC1 (stereo not given) | 86.5 | –
31 | CC1=CC(=O)c2ccccc2C1=O | – | 16600 nM (active)
32 | CCN1CCCC1CNC(=O)c1cc(S(=O)(=O)CC)c(N)cc1OC (stereo not given) | 92.4 | –
33 | CCC(C=C[C@@H]1OC(=O)C=C[C@H]1C)=C[C@H](C)CC=CC(C)=C[C@@H](C)C(=O)[C@@H](C)[C@H](O)[C@@H](C)CC(C)=CC(=O)O | – | 34.9 nM (active)
34 | CCNC(=O)[C@H]1O[C@@H](n2cnc3c(N)nc(NCCc4ccc(CCC(=O)O)cc4)nc32)[C@H](O)[C@H]1O | 80.3 | –
35 | CN(C)Cc1cccc(N=C(c2ccccc2)c2c(O)[nH]c3cc(C(=O)N(C)C)ccc23)c1 | – | 16600 nM (active)
36 | COc1cc2nc(N3CCCN(C)CC3)nc(NC3CCN(Cc4ccccc4)CC3)c2cc1OC | – | 5260 nM (active)
37 | CC(CCc1ccc(O)cc1)NCCc1ccc(O)c(O)c1 (stereo not given) | – | 20900 nM (active)
38 | COc1ccc(-c2ccc3c(N4CCOCC4)nc(N4C[C@@H](C)O[C@@H](C)C4)nc3n2)cc1CO | – | 1480 nM (active)
39 | COc1ccc(C[C@@H](C)[C@@H](C)Cc2ccc(OC)c(OC)c2)cc1OC | – | 2640 nM (active)
40 | O=c1cc(-c2ccccc2)oc2cc(O)cc(O)c12 | – | 16600 nM (active)
